Results from PubChem BioAssay (NCATS).
Records with an inconclusive call do not appear. Activity calls are given as the source filed them. The call rests on the fitted dose curve; in most records, active means well fitted inhibition curve with a large enough effect; inconclusive means small, poorly fitted or top-dose-only effect; inactive means flat fitted curve, though single readings scatter.

biological target: Calcium and integrin-binding protein 1 (Homo sapiens) (UniProt Q99828); assay: Primary qHTS for Identification of Calcium Integrin Binding Protein 1 (CIB1) Competitor (AID 1508620); conditions: CIB1-GST / FITC-alphaIIb peptide fluorescence polarization; series mostly up to 57.7 µM; activity change, negative = inhibition: at the top concentration; further: top concentration of the series differs between compounds
Procedure, shortened: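 Fluorescence polarization competition: GST-tagged CIB1 (1 uM final) preincubated with compound 15 min at room temperature, then FITC-labelled alphaIIb peptide (100 nM final) added. After 15 min at room temperature, polarization read at Ex 480/Em 540.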
On the % scale 0 is the no-effect control and ±100 the full control effect.

Calcium and integrin-binding protein 1 (Homo sapiens), sequence (Q99828 whole entry, looked up): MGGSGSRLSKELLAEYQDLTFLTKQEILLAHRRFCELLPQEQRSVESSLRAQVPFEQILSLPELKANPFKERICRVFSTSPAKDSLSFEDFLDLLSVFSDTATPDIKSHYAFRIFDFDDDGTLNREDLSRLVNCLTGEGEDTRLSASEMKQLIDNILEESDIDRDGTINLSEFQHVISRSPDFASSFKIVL

SMILES | activity change, negative = inhibition | outcome
COc1cc2ncnc(Nc3ccc(F)c(Cl)c3)c2cc1NC(=O)C=CCN1CCCCC1 | 0.496% (inactive) | –
COc1c(N2C[C@@H]3CCCN[C@H]3C2)c(F)cc2c(=O)c(C(=O)O)cn(C3CC3)c12 | -9.41% (inactive) | –
CCC[C@H](NC(=O)C(C#N)=Cc1cccc(Br)n1)c1ccccc1 | -8.26% (inactive) | –
CC1(C)OC2=C(C(=O)c3ccccc3C2=O)[C@H](NCc2ccccc2)[C@H]1O | -5.42% (inactive) | –
C=C1C(=CC=C2CCC[C@]3(C)[C@@H]([C@H](C)C=C[C@H](C)C(C)C)CC[C@@H]23)C[C@@H](O)C[C@@H]1O | -1.07% (inactive) | –
Nc1ccc(C(=O)c2cc3c(ccc4ccccc43)[nH]2)cc1 | -8.01% (inactive) | –
CC1(C)O[C@@H]2C[C@@H]3[C@H]4C[C@@H](F)C5=CC(=O)C=C[C@]5(C)[C@@]4(F)[C@@H](O)C[C@]3(C)[C@]2(C(=O)CO)O1 | -4.57% (inactive) | –
COc1cc2ncn(-c3cc(OCc4ccccc4C(F)(F)F)c(C(N)=O)s3)c2cc1OC | -1.15% (inactive) | –
CN1CCN(c2ccc3nc(-c4c(N)c5c(F)cccc5[nH]c4=O)[nH]c3c2)CC1 | 0.0456% (inactive) | –
Nc1ccn([C@@H]2CS[C@H](CO)O2)c(=O)n1 | -1.6% [at 114 µM] (inactive) | –
Cc1cccc(C=NNc2cc(N3CCOCC3)nc(OCCc3ccccn3)n2)c1 | -0.95% (inactive) | –
CC(C)(C)OC(=O)Nc1ccc(-c2cc(C(=O)NCCCCCCC(=O)NO)no2)cc1 | -0.285% (inactive) | –
Cn1cncc1[C@@](N)(c1ccc(Cl)cc1)c1ccc2c(c1)c(-c1cccc(Cl)c1)cc(=O)n2C | -3.02% (inactive) | –
CN(C)CC=CC(=O)Nc1cc2c(Nc3ccc(F)c(Cl)c3)ncnc2cc1O[C@H]1CCOC1 | -0.213% (inactive) | –
CCCCN1CCC(CNC(=O)c2c3n(c4ccccc24)CCCO3)CC1 | -4.75% (inactive) | –
C=C1C(=CC=C2CCCC3(C)[C@@H]([C@H](C)C=CC=CC(O)(CC)CC)CC[C@@H]23)C[C@@H](O)C[C@@H]1O (some centres not stated) | -1.62% (inactive) | –
O=C(C=Cc1cccc(S(=O)(=O)Nc2ccccc2)c1)NO | -5.15% [at 114 µM] (inactive) | –
CC=C1NC(=O)[C@H]2CSSCCC=C[C@H](CC(=O)N[C@H](C(C)C)C(=O)N2)OC(=O)[C@H](C(C)C)NC1=O | 3.2% (inactive) | –
CC(NCc1ccc2c(c1)nc(NC(=O)c1ccc(-c3cn[nH]c3)s1)n2CC(C)(C)O)C(C)(C)C (configuration not stated) | – | inactive
CC(C)=CCCC(C)=CCCC(C)=CCSc1ccccc1C(=O)O | -10.1% (inactive) | –
COc1cc(C(C)C)c2c(c1)S(=O)(=O)N(COc1cc(=O)n3cccc(OCCN4CCCCC4)c3n1)C2=O | -1.12% (inactive) | –
COc1cc(=C2C=c3ccccc3=N2)[nH]c1=Cc1[nH]c(C)cc1C | 19.9% (inactive) | –
CN[C@H]1CCc2cc(OC)c(OC)c(OC)c2-c2ccc(OC)c(=O)cc21 | 3.51% (inactive) | –
COc1cc(OC2CCN(C)CC2)ccc1Nc1ncc2c(n1)n(C1CCCC1)c(=O)n2C | -2.65% (inactive) | –
Cc1ccc(S(=O)(=O)Nc2cc(Cl)ccc2C(=O)Nc2nc(-c3ccccc3)cs2)cc1 | – | inactive
Nc1ccc(S(=O)(=O)Nc2ncccn2)cc1 | 1.67% (inactive) | –
Cc1cc(Nc2cc(N3CCN(C)CC3)nc(C=Cc3ccccc3)n2)n[nH]1 | 10.8% [at 114 µM] (inactive) | –
